Test results: PubChem BioAssay
A number with no mark means an inactive call.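 Rule for the calls: active = at least 20% inhibition of 6-phosphogluconate dehydrogenase activity; inactive = the rest.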 Where a SMILES comes first, the peptide text is derived from it.

Target: 6-phosphogluconate dehydrogenase, decarboxylating (Homo sapiens) (UniProt P52209)
Experiment: 6PGD enzyme inhibitors, primary screen, biochemical, human, recombinant enzyme, NADPH absorbance (AID 1159550)
Conditions: recombinant 6PGD, NADPH absorbance 341 nm; at 10 µM; active compounds read high

Chain of 6-phosphogluconate dehydrogenase, decarboxylating (Homo sapiens) (P52209 whole entry, looked up): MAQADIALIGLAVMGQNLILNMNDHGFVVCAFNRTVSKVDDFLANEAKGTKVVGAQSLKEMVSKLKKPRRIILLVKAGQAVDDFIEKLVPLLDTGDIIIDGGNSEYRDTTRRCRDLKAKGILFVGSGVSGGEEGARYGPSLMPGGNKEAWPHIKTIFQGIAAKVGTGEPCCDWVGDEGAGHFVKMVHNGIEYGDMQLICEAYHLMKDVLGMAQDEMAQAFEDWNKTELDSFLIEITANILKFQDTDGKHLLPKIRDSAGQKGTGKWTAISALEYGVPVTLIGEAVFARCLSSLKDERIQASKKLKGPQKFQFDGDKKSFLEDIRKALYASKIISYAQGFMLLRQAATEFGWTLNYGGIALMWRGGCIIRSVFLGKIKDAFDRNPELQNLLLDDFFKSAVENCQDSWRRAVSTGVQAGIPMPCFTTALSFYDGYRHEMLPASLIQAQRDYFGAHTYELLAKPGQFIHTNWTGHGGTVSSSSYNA

| SMILES | inhibition |
| --- | --- |
| O=C1C[C@@H](c2ccccc2)Oc2cc(O)cc(O)c21 | 17.2% |
| C=CC(C)(CCC1C(=C)CC(OC(C)=O)C2C(C)(C)CCCC12C)OC(C)=O (configuration not stated) | 11.4% |
| Oc1cc(O)cc(/C=C/c2ccccc2)c1 | -1.17% |
| CC(=O)OC1CCC2(C)C(=CCC3C2CCC2(C)C(C(C)CCCC(C)C)CCC32)C1 (configuration not stated) | 13.3% |
| CC1=C2C(=COC(C)C2C)C(=O)C(C(=O)O)=C1O (configuration not stated) | 10.6% |
| COC(=O)C[C@H]1C(C)(C)C(=O)[C@@H]2CC3=C4CC(OC)O[C@@H](c5ccoc5)[C@]4(C)CCC3[C@@]1(C)C2=O (some centres not stated) | -2.67% |
| CC(C)CCCC(C)C1CCC2C3CC(=O)[C@H]4CC(O)CCC4(C)C3CCC12C (some centres not stated) | -4.09% |
| Cc1cc(=O)c2c(O)c3c(cc2o1)OC(C)(C)CC3 | 3.81% |
| CC[C@@H](/C=C/[C@@H](C)[C@H]1CC[C@H]2[C@@H]3CC=C4C[C@@H](O)CC[C@]4(C)[C@H]3CC[C@]12C)C(C)C | 15.3% |
| COC(=O)C[C@H]1C(C)(C)[C@H](O)[C@@H]2CC3=C4CC(O)O[C@@H](c5ccoc5)[C@@]4(C)CCC3[C@]1(C)C2=O (some centres not stated) | -7.8% |
| CC(C)[C@@H](C)/C=C/[C@@H](C)[C@H]1CC[C@H]2C3=CCC4CC(=O)CC[C@]4(C)[C@H]3CC[C@]12C (some centres not stated) | 2.32% |
| CCN1CC2CCC(OC)C34C2C(O)C2(OCOC25CC(OC)C2CC3(O)C5C2OC)C14 (configuration not stated) | 4.26% |
| CC(=O)O[C@H]1CC2C(C)(C)[C@H](OC(C)=O)C=C[C@@]2(C)C2CC[C@@]3(C)C(=CC(=O)O[C@@H]3c3ccoc3)[C@]21C (some centres not stated) | 0.19% |
| CC(=O)O[C@H](CC(=O)[O-])C[N+](C)(C)C | -15.2% |
| CCCC(=O)OC1(C(=O)CO)CCC2C3CCC4=CC(=O)CCC4(C)C3C(O)CC21C (configuration not stated) | -0.0758% |
| CC(C)CC(NC(=O)CN)C(=O)NC(Cc1ccccc1)C(=O)O (stereo not drawn) (H-Gly-Leu-Phe-OH; configuration not given here) | 6.11% |
| CC(=O)O[C@H]1CCC2(C)C(=CCC3C2CCC2(C)C3CC3OC4(CCC(C)CO4)C(C)C32)C1 (some centres not stated) | -0.838% |
